Growth data for 13 compounds are collected here from PubChem BioAssay (NCI).

Holding throughout (test): NCI-60 one-dose screen, 48 h (100 = growth as untreated, 0 = no growth, -100 = all killed)
For assay [1], the system named is K-562 leukemia. The note with it: 10 µM unless noted.
Assay [2] concerns MALME-3M melanoma. Conditions: 10 µM unless noted.
The test system of assay [3] is MDA-MB-231 breast. Conditions: 10 µM unless noted.
Assay [4] concerns RXF 393 renal. Conditions: 10 µM unless noted.
For assay [5], the system named is SF-268 CNS. Conditions: 10 µM unless noted.
The test system of assay [6] is SF-295 CNS. The note with it: 10 µM unless noted.
Assay [7] has as its system SF-539 CNS. Conditions: 10 µM unless noted.
Assay [8] concerns UACC-257 melanoma. Conditions: 10 µM unless noted.
In assay [9] the test system is M14 melanoma. Conditions: 10 µM unless noted.
The test system of assay [10] is HCT-15 colon. Conditions: 10 µM unless noted.
Assay [11] relates to HT29 colon. The note with it: 10 µM unless noted.
In assay [12] the test system is SNB-75 CNS. The note with it: 10 µM unless noted.
For assay [13], the system named is SNB-19 CNS. Conditions: 10 µM unless noted.
For assay [14], the system named is U251 CNS. Conditions: 10 µM unless noted.
The subject of assay [15] is PC-3 prostate. The note with it: 10 µM unless noted.
The test system of assay [16] is SK-MEL-5 melanoma. Conditions: 10 µM unless noted.
In assay [17] the test system is UACC-62 melanoma. The note with it: 10 µM unless noted.
In assay [18] the test system is LOX IMVI melanoma. Conditions: 10 µM unless noted.
For assay [19], the system named is SK-MEL-28 melanoma. The note with it: 10 µM.
The test system of assay [20] is SK-MEL-2 melanoma. Conditions: 10 µM unless noted.

The structures appear in SMILES notation. About 83,000 compounds went through this panel and 20% of them were active in at least one assay; those are over-represented in the sample as a whole.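 A percent growth of 40 corresponds to 60% growth inhibition; 0 means no net growth; -100 means all cells died. Active threshold: below 10.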 Unmarked numbers belong to inactive results. Calls of active or inactive are those of the source.

For the compound `COc1c(B(O)O)cccc1-c1nc2ccc3n[nH]c(F)c3c2c2c1CCCC2`, the growth in assay [1] was 92.9%; in assay [2] it was 119%; in assay [3], 28.9%; in assay [4], 24.1%; in assay [5], 50.5%; in assay [6], 80%. In addition, the growth in [7] is 25.1%; in assay [8], 121%; in [9], 104%; in [10] it was 85.3%; in assay [11], 105%; in assay [12], -10.9% (active). Also, the growth was 78.8% in assay [13]; 71.4% in assay [14]; 74% in assay [15]; 88.7% in [16]; 77.7% in assay [17]; 54.7% in assay [18]. The growth in assay [19] is 116%; in [20], 110%.

`CN(C)CCCNCc1ccc(-c2ccc(F)c(Cl)c2)o1`: the growth was -19% (active) in [1]; -57.7% (active) in [2]; 13.4% in assay [3]; 16% in assay [4]; 53.3% in [5]; -18.3% (active) in assay [6]. Moreover, the growth in assay [7] is 60.8%; in [8] it was -5.97% (active); in assay [9], -80.9% (active); in [10] it was 1.01% (active); in assay [11], -30.6% (active); in assay [12] it was 40.5%. Also, the growth in assay [13] is 73.6%; in assay [14], -29.8% (active); in assay [15] it was 38.7%; in [16], 6.38% (active); in assay [17], 20.1%; in assay [18], -90.1% (active). For the same compound, the growth was -86.9% (active) in assay [19] and -14.8% (active) in assay [20].

For the compound `O=NN(Cc1cccnc1)C(=O)NC1CCCCC1`, the growth is 101% in assay [1]; 102% in [2]; 127% in assay [3]; 102% in assay [4]; 106% in [5]; 80.7% in assay [6]. The growth in assay [7] is 96.2%; in assay [8], 92.5%; in [9] it was 107%; in [10], 108%; in assay [11], 103%; in assay [12], 84.7%. In addition, the growth in assay [13] is 102%; in assay [14], 97.4%; in assay [15], 98.7%; in assay [16], 102%; in assay [17], 110%; in [18] it was 103%. Moreover, the growth in assay [19] was 104%; in assay [20], 119%.

On to `O=c1oc2ccc(F)cc2c(=O)n1-c1ccc(I)cc1F`, for which the growth in [1] is 7.88% (active); in assay [2], -22.1% (active); in assay [3] it was -25.4% (active); in assay [4], -1.5% (active); in [5] it was 12.2%; in [6], -40% (active). Further, the growth in assay [7] is 3.66% (active); in assay [8], -14.8% (active); in assay [9], 3.58% (active); in assay [10] it was 5.2% (active); in assay [11], 46.2%; in [12], -15.3% (active). Also, the growth in assay [13] was 15.6%; in assay [14], 0.481% (active); in assay [15], -2.68% (active); in assay [16], -84.1% (active); in [17] it was -16.4% (active); in assay [18] it was 10.7%. For the same compound, the results for the growth in [19] and in [20] were 12.3% and -19.7% (active), respectively.

On to `COc1cc(-c2c3c(cn2S(=O)(=O)c2ccccc2)-c2nc(N)sc2CC3)cc(OC)c1OC`, for which the growth was 8.08% (active) in [1]; 42.4% in assay [2]; 19.3% in [3]; 2.6% (active) in [4]; 40.7% in [5]; 11.2% in assay [6]. Besides, the growth was -31.8% (active) in [7]; 74% in assay [8]; 34.4% in [9]; 27.5% in [10]; 9% (active) in assay [11]; 12.1% in [12]. In addition, the growth in assay [13] is 29%; in assay [14] it was 25.8%; in assay [15], 41.8%; in [16], 14.1%; in assay [17], 51.1%; in assay [18], 38.4%. For the same compound, the growth was 68.6% in assay [19] and 54.3% in [20].

`CC(=O)c1ccc(NC(=O)Nc2ccc(S(=O)(=O)Nc3ccc(Cl)nn3)cc2)cc1`: the growth in assay [1] was 103%; in assay [2] it was 100%; in assay [3], 96.7%; in [4], 117%; in assay [5], 99.2%; in [6], 103%. Also, the growth is 97.6% in [7]; 99.4% in assay [8]; 111% in assay [9]; 107% in assay [10]; 111% in [11]; 86.4% in assay [12]. Also, the growth is 95.8% in assay [13]; 103% in assay [14]; 104% in [15]; 100% in [16]; 92% in [17]; 99% in assay [18]. Further, the growth was 107% in [19] and 108% in assay [20].

As to `O=C(NC1CCCCC1)C(c1cccs1)N(CCc1ccccc1)C(=O)c1ccco1` (stereo not given), the growth was 82.8% in assay [1]; -11.2% (active) in assay [2]; 98.5% in assay [3]; 97.3% in assay [4]; 92.6% in assay [5]; 84.7% in assay [6]. The growth in assay [7] is 90.9%; in [8], 98.6%; in [9], 93.7%; in assay [10], 93.4%; in [11], 69.6%; in [12], 91.2%. Also, the growth was 96.4% in assay [13]; 96.9% in assay [14]; 92.9% in [15]; 97.5% in assay [16]; 90.3% in assay [17]; 94.7% in [18]. Also, the growth in [19] was 105%; in [20], 84%.

Turning to `COC(=O)C1(C)CCC[C@]2(C)[C@H]3C[C@H]4C(C(C)C)=C[C@]3(CC[C@@H]12)[C@H]1[C@@H]4[C@@H](OCC#CCN2CCOCC2)CC[C@@H]1OCC#CCN1CCOCC1` (stereo not given in full), the growth is 70.3% in [1]; 79.3% in [2]; 77.2% in [3]; 91.9% in assay [4]; 83.7% in assay [5]; 93.9% in assay [6]. Further, the growth in assay [7] is 86.2%; in assay [8], 83.8%; in assay [9], 81.6%; in assay [10], 85.5%; in [11] it was 77.6%; in [12] it was 93.1%. Also, the growth was 79% in assay [13]; 70.9% in assay [14]; 53.9% in assay [15]; 80.2% in assay [16]; 61% in assay [17]; 89% in assay [18]. In addition, the figures for the growth in [19] and in assay [20] were 90.5% and 89.3%, respectively.

Take `Cc1sc2ncnc(Sc3nc4ccccc4[nH]3)c2c1C`: the growth in [1] is -47.4% (active); in assay [2] it was -82.7% (active); in assay [3], -79.5% (active); in [4], -59.7% (active); in assay [5], -78.3% (active); in assay [6] it was -81.7% (active). Moreover, the growth is -95.5% (active) in assay [7]; -88.6% (active) in assay [8]; -78.9% (active) in assay [9]; -38% (active) in assay [10]; -64.4% (active) in [11]; -85.4% (active) in assay [12]. Also, the growth is -21.7% (active) in assay [13]; -80.9% (active) in assay [14]; -43.3% (active) in assay [15]; -96.9% (active) in [16]; -91.8% (active) in [17]; -80% (active) in assay [18]. The growth in assay [19] was -92.5% (active); in [20], -81.6% (active).

`COC(=O)[C@H](NC(=O)C1(C)CCC[C@]2(C)[C@H]3C[C@H]4C(C(C)C)=C[C@]3(CC[C@@H]12)[C@@H]1C(=O)CCC(=O)[C@@H]14)C(C)C` (stereo not given in full): the growth in [1] is 96.9%; in assay [2], 104%; in [3], 90.8%; in assay [4], 105%; in assay [5], 96.5%; in assay [6], 94.8%. Further, the growth was 100% in [7]; 104% in [8]; 102% in assay [9]; 95.3% in assay [10]; 109% in assay [11]; 83.7% in assay [12]. Besides, the growth in assay [13] is 92.9%; in [14], 99.1%; in assay [15], 90.8%; in assay [16], 101%; in assay [17] it was 84.4%; in assay [18] it was 90.5%. Moreover, the growth in assay [19] was 99.7%; in assay [20] it was 116%.

Regarding `O=C(O)CCCN1C(=O)C2C3CCC(C3)C2C1=O` (stereo not given), the growth in assay [1] was 105%; in assay [2] it was 96%; in [3], 130%; in assay [4], 83.8%; in assay [5] it was 107%; in [6] it was 109%. For the same compound, the growth in [7] was 103%; in assay [8], 111%; in assay [9], 105%; in [10], 103%; in assay [11], 100%; in assay [12], 95.8%. Further, the growth was 104% in [13]; 104% in assay [14]; 106% in [15]; 101% in assay [16]; 97% in assay [17]; 103% in assay [18]. For the same compound, the growth is 113% in [19] and 101% in assay [20].

On to `Cc1ccc(F)cc1NC(=O)c1cc(Cl)ccc1Nc1ccccc1`, for which the growth in assay [1] was 22.3%; in [2], 83%; in [3], 69.7%; in assay [4], 68.3%; in [5], 55%; in assay [6], 13.7%. In addition, the growth in assay [7] is 62.5%; in assay [8] it was 65.7%; in [9], 45.1%; in [10], 38.4%; in assay [11], 17.8%; in [12], 53.6%. The growth in assay [13] is 59.4%; in [14], 42.5%; in assay [15] it was 23.2%; in assay [16], 70.9%; in [17], 65.4%; in [18], 49.4%. The results for the growth in [19] and in [20] were 89.6% and 54.9%, respectively.

With `O=C(c1nc2ccccc2[nH]1)C1C(c2cccc([N+](=O)[O-])c2)C2CC3CCCCC3N2[C@@]12C(=O)Nc1cc(Cl)ccc12` (stereo not given in full), the growth in assay [1] is 24.2%; in assay [2], 29.3%; in assay [3] it was 18.6%; in [4] it was -52.5% (active); in assay [5], 39.9%; in [6], 24.8%. Moreover, the growth in assay [7] is 48.4%; in assay [8], 43.5%; in assay [9], 21.5%; in [10], 20.9%; in assay [11], 13.5%; in [12], 15.1%. Also, the growth in assay [13] was 39.1%; in assay [14] it was 32.4%; in [15] it was 19.6%; in assay [16], 45.4%; in assay [17], 33.5%; in assay [18], 19.7%. Also, the figures for the growth in assay [19] and in [20] were 55.3% and 41.4%, respectively.
